Source: PubChem BioAssay (National Center for Advancing Translational Sciences (NCATS))
IkB signaling: IkB pathway inhibition in ABC-DLBCL cells; ABC-DLBCL IkBa-CBG/CBR dual luciferase ratio, 4 h; response scale: scaled: untreated 0%, proteasome inhibitor 100%; 0.04% of 110,000 active; Potency, µM (doses to about 57.1 µM), without a hit: at the top dose IkBa stabilization activation; active means well fitted curve in the direction sought with a large enough effect in the signal ratio, not every such curve was filed as active; inconclusive means small, poorly fitted or top-dose-only effect, or a change in a side signal; the % refers to the signal ratio;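 further: the direction sought is a rising ratio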
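In this assay, an IκBα–CBG68 fusion accumulates when IKK-driven degradation is blocked; native CBR normalizes for cell number. OCI-Ly3 cells were treated 4 h with compound and doxycycline, then green and red light read after Chroma-Glo addition.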
p53ts 32C kill: p53ts cell cytotoxicity, permissive temperature | 0.93% of 130,000 active | H1299-p53A138V at 32C, ATP luminescence viability, 24 h | AID 924 | Potency, µM (doses to about 46.1 µM), without a hit: at the highest dose activity change, negative = cytotoxicity, hits mostly cytotoxic;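 further: 0% = DMSO and -100% = full killing by reference compound; nearly all actives have a fitted effect of over 55% in size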
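Viability by ATPlite luminescence after 24 h compound treatment (up to 46 uM) at the permissive 32C. Cells are H1299 carrying p53 A138V. Scale runs from DMSO basal to 100 uM tamoxifen as full kill; AC50 from Hill fits.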
p53ts 39C tox: kills p53ts cells at the nonpermissive temperature. H1299-p53A138V viability at 39C, ATP luminescence, 24 h. Potency, µM (doses to about 46.1 µM), without a hit: top-dose activity change, negative = cell killing, actives largely listed as cytotoxic. 1.5% of 130,000 active; further: on the % scale 0 is the no-effect control and ±100 the full control effect; nearly all actives have a fitted effect of over 55% in size
FLuc inh: blocks Photinus pyralis firefly luciferase activity | P08659 | purified firefly luciferase, luminescence, 8 min | Potency, µM (titrated, usually from 57.1 µM), without a hit: top-dose activity change, negative = inhibition, actives largely listed as inhibitors | 2.2% of 72,000 active | AID 411; further: on the % scale 0 is the no-effect control and ±100 the full control effect; nearly all actives have a fitted effect of over 40% in size
Target sequence (P08659 whole entry, looked up): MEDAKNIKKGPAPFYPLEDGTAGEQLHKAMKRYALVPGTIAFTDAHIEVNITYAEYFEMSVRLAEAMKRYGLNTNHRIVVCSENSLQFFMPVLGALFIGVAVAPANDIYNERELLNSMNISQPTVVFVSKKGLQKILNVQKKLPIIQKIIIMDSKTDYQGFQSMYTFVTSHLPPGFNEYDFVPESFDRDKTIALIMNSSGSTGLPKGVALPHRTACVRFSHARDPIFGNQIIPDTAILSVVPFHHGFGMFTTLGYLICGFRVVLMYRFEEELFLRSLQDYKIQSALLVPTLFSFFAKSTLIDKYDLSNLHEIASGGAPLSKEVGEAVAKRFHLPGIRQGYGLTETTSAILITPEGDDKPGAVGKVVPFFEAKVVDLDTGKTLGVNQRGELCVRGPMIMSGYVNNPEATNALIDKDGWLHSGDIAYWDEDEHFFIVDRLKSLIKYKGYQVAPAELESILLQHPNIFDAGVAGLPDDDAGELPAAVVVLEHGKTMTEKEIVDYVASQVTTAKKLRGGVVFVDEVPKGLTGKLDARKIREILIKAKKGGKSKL
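Inhibition of light generation by firefly luciferase from ATP and luciferin was profiled with concentration-response curves per sample, ATP held at 10 uM within the enzyme's linear range. Plates were read by luminescence after an 8-minute ambient incubation.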
Peg3 imprint: induces erasure of genomic imprints in mouse ES cells; AID 1948; 0.02% of 110,000 active; Potency, µM (top dose mostly 60.7 µM), for inactives: at the highest dose activity change, positive = activation, most hits filed as activators; mouse ES Peg3-LacZ reporter, beta-gal luminescence, 40 h
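Each well holds 300 Peg3LacZ-Neo (maternal) female ES cells incubated 40 h at 37C, 5% CO2. LacZ is measured by BetaGlo luminescence, with AC50 and maximum efficacy derived from dose-response curves.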
* = called active by the depositor; ? = inconclusive; / = not tested or not shown; [ ] = dose if it differs, or a comment. In the library only some 2.4% were active in any assay of this set; here they are far more common. Unless noted, the call rests on the fitted dose curve; in most records, active means well fitted curve in the direction sought with a large enough effect; inconclusive means small, poorly fitted or top-dose-only effect, or another doubt; inactive means no such curve, though single readings can be large; an effect the other way counts as inactive or inconclusive. Potency means the concentration at half of the fitted maximal effect.

SMILES	IkB signaling	p53ts 32C kill	p53ts 39C tox	FLuc inh	Peg3 imprint
Cc1cc(Cl)ccc1NC(=O)CN1C(=O)COc2ccc(S(=O)(=O)Nc3ccccc3)cc21	?	15.8%	-15.4%	/	11.6%[10.9 µM]
O=C(CN1C(=O)COc2ccccc21)NCCc1ccc(Cl)cc1	?	7.3%	-28.1%	/	5.5%[10.9 µM]
COc1ccccc1O	-2.0%	?	-5.9%	/	0.1%
CCCCCN1C(C(=O)c2ccccc2)=C(OC(=O)CC)c2ccccc2S1(=O)=O	-1.2%	?	-6.6%	/	-20.9%[10.9 µM]
CCN1CCN(Cc2ccc(NC(=O)Nc3ccccc3Cl)cc2)CC1	1.0%	10µM*	7.94µM*	15.8µM*	-15.7%
CCOc1ccc(NC(=O)c2cccnc2C(=O)O)cc1	1.1%	-17.1%	-24.9%	-8.8%	-13.3%
COc1cc(N=c2c([N+](=O)[O-])nn(-c3ccc4c(c3)OCCO4)n2O)cc(OC)c1	/	/	11.2µM*	/	/
c1ccc(CNc2ccnc(-c3ccc4c(c3)OCO4)n2)cc1	1.4%[11.4 µM]	?	?	-4.5%[2.29 µM]	-15.4%
CCCCCSc1nc2sc3c(c2c(=O)n1-c1ccccc1)CCN(C(C)=O)C3	?	?	12.6µM*	/	-8.1%[10.9 µM]
COc1ccc(C2C(=O)c3ccccc3C2=O)cc1	/	10µM*	12.6µM*	/	-9.8%
O=C(NC1=NCCS1)c1cc2ccccc2o1	?	5.01µM*	5.01µM*	5.01µM*	-73.1%
Nc1ccccc1C(=O)/C=C\c1ccc2c(c1)OCO2	/	-11.0%[9.22 µM]	-16.9%[9.22 µM]	3.16µM*	/
CC(C)(C)OC(=O)N1CCC(c2c(C(=O)Nc3ccc4c(c3)OCCO4)cnn2-c2ccccc2)CC1	?	-1.6%	9.1%	/	-2.6%[10.9 µM]
COc1cccc(-c2noc(-c3cccs3)n2)c1	6.3%	?	-24.5%	10µM*	-67.6%
Cc1ccccc1NC(=O)Nc1ccc2nc(N3CCN(C)CC3)cc(C)c2c1	?	-14.3%	-0.3%	/	7.6%[10.9 µM]
COc1ccc2[nH]c3c(c2c1)CCn1c-3nc2ccccc2c1=O	-1.3%	-26.1%	?	0.631µM*	-44.7%
COc1ccc(Br)cc1CNC(=O)c1nn(-c2ccc(C)cc2)c(=O)c2c1c1ccccc1n2C	-1.7%	2.8%	12.5%	/	-2.7%[10.9 µM]
CCOc1ccc(NC(=O)c2nnn(CC(=O)Nc3ccccc3OC)c2N)cc1	-0.4%	-28.0%	-29.5%	5.01µM*	-5.4%
Cc1noc(NS(=O)(=O)c2ccc(NC(=O)c3ccc(Br)cc3)cc2)c1C	?	-15.0%	-13.9%	/	-10.5%[10.9 µM]
O=C(CCCn1c(=O)c2cccn2c2ccccc21)NCCc1ccc(Cl)cc1	?	10µM*	12.6µM*	/	-21.5%[10.9 µM]
COC(=O)c1ccc(-c2nc(-c3cccs3)no2)cc1	3.3%	?	?	1.58µM*	-94.2%
C[C@H](N)C(=O)OC(C)(C)Cc1ccc(Cl)cc1	-4.6%	-7.3%	5.4%	-0.4%	/
CC1CCC(NC(=O)CCc2cn(Cc3ccc(F)cc3)c3ccccc23)CC1 (stereo not given)	-1.8%	4.6%	-28.8%	/	-14.9%[10.9 µM]
CCCOCc1cc(CN2CCN(c3cccc(Cl)c3)CC2)c(O)c2ncccc12	25.0%	-6.5%	15.8µM*	/	9.3%[10.9 µM]
COc1cccc(-c2noc(-c3cccnc3)n2)c1	4.5%	?	-28.1%	12.6µM*	-76.5%
SMILES	IkB signaling	p53ts 32C kill	p53ts 39C tox	FLuc inh	Peg3 imprint
COc1nc(-c2ccccc2)ccc1-c1noc(-c2cccs2)n1	4.4%	-5.0%	2.7%	-2.0%	9.7%
Cc1nn(C(C)C(=O)NC2CCCCC2)c(=O)c2c1sc1ccccc12 (stereo not given)	?	12.6µM*	10µM*	/	-33.5%[10.9 µM]
S=C(c1ccc(-c2ccc(Cl)c(Cl)c2)o1)N1CCOCC1	0.0%	-28.6%	-23.2%	7.94µM*	-11.9%
Cc1cc(OCC(=O)N2CCOCC2)ccc1NC(=O)C1CCCCC1	-0.7%	8.6%	-4.7%	2.0%	2.3%
CCOC(=O)c1c(-c2ccccc2)oc2ccc(NS(=O)(=O)c3ccc(OC)cc3)cc12	?	20.2%	-15.6%	/	-21.0%[10.9 µM]
CCCc1cc(C(=O)Nc2sc3c(c2C#N)CCC3)no1	2.9%	22.8%	-8.8%	0.1%	-21.1%
COc1ccccc1NC(=O)c1oc2ccccc2c1NC(=O)c1cc(OC)c(OC)c(OC)c1	1.2%	-4.5%	6.7%	-6.1%	-21.0%
c1ccc(-c2nnc(CN3CCN(c4ccccn4)CC3)o2)cc1	3.6%	13.3%	-6.7%	/	-8.0%[10.9 µM]
Cc1ccc(OC(=O)c2cc(-c3ccc4c(c3)OCCO4)on2)c(C)c1	2.2%	20µM*	12.6µM*	/	-16.3%[10.9 µM]
Cc1cccc(Cn2ccn(Cc3ccc(Cl)cc3)c(=O)c2=O)c1	?	?	31.6µM*	/	8.4%[10.9 µM]
COc1cc(Cl)c(NC(=O)CN(C)S(=O)(=O)c2ccc3c(c2)CCCC(=O)N3)c(OC)c1	?	-11.9%	24.6%	/	-9.4%[10.9 µM]
O=C(Nc1ccc(F)cc1F)c1ccc2c(O)c(S(=O)(=O)c3ccc(Cl)cc3)c(=O)[nH]c2c1	?	0.8%	-4.7%	/	-8.6%[10.9 µM]
Cc1cccc(C(c2sc3nc(-c4ccco4)nn3c2O)N2CCOCC2)c1 (stereo not given)	-0.7%	-5.0%	-17.5%	/	?
CCc1ccc(C(=O)CC2(O)C(=O)N(Cc3ccc(C)cc3)c3ccccc32)cc1 (stereo not given)	?	-3.2%	?	/	-20.5%[10.9 µM]
CCN(CC)CCn1c(NCc2ccc(OC)cc2)nc2ccccc21	1.6%	-9.8%	-1.8%	2.0%	-19.6%
Cc1ccc(CNC(=O)c2cccn2-c2nnc(N3CCCCC3)s2)cc1	1.8%	-3.1%	12.6%	/	-12.1%[10.9 µM]
